Assay outcomes (PubChem)
MCL1-BIM inh: MCL1-BIM-BH3 interaction inhibition (human) | Q07820 | GST-MCL1 / FITC-Bim-BH3 fluorescence polarization | 0.68% of 320,000 active | AID 2057 | inhibition, % at 10.9 µM;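 active = inhibition above the mean inhibition of all tested compounds plus 3 SD, set per campaign, cut at about 40% in these data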;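 also: 0% = DMSO wells and 100% = unlabeled Bim-BH3 peptide control; higher means more loss of mP so more displacement of Bim peptide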
Mcl1-Noxa inh: disrupts binding of human Mcl-1 to Noxa peptide. TR-FRET Mcl-1/Noxa peptide binding, 2 h. inhibition, % at 21.7 µM. 1.5% of 220,000 active. Q07820;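 active = compounds that cut the protein-peptide binding signal by more than 50% relative to plate controls in a single-dose test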;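 also: His-tagged Mcl-1 with rhodamine Noxa BH3 peptide and terbium anti-His antibody; 0% = Mcl-1 plus Noxa peptide wells and 100% = peptide-only wells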
Mcl1-Bid inh: Mcl-1/Bid interaction inhibition | Q07820 | inhibition, % at 21.7 µM | AID 1021 | TR-FRET Mcl-1/Bid-Dy647 peptide binding, 1536-well | 0.97% of 220,000 active;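 active = compounds that cut the binding signal by more than half at the single screening dose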;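 also: His-tagged Mcl-1 with europium anti-His antibody binding Bid BH3 peptide; 0% = Mcl-1 plus peptide wells and 100% = peptide-only wells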
Bcl-xL primary: blocks human Bcl-xL binding to Bim BH3 peptide; Q07817; GST-Bcl-xL / FITC-Bim BH3 peptide fluorescence polarization; inhibition, % at 10.9 µM; 0.7% of 320,000 active; AID 2129;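 active = inhibition above the mean of all tested compounds plus 3 SD, cutoff set per campaign, cut at about 30% in these data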;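 also: 0% = DMSO wells and 100% = unlabeled Bim-BH3 peptide competitor; inhibitors lower millipolarization by displacing the labeled peptide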
Target sequence (Q07817 whole entry, looked up): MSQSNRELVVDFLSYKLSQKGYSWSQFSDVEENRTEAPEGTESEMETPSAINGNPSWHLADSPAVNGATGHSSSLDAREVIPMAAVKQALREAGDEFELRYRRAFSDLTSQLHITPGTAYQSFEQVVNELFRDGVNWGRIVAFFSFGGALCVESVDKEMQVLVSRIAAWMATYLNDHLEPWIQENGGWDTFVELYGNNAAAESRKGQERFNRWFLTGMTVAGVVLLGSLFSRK
Bim-Mcl-1: disrupts Bim peptide binding to human Mcl-1; 0.1% of 190,000 active; Bead-based flow cytometry, Bim peptide-Mcl-1 binding; inhibition, % at 10 µM; Q07820; in the data active = inhibition above about 40%;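 also: 0% = no compound tracer wells and 100% = peptide blocker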
GLD-1 TGE inh: GLD-1-TGE RNA interaction inhibition (C. elegans). Q17339. purified GLD-1 + fluorescein TGE RNA, fluorescence polarization. inhibition, % at 5.96 µM. 0.44% of 320,000 active. AID 2280;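 active = percent inhibition above a per-plate cutoff, the plate mean of test compounds plus 3 SD, cut at about 30% in these data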;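 also: 0% = DMSO wells with GLD-1 and probe and 100% = wells lacking GLD-1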
Target sequence (Q17339 whole entry, looked up): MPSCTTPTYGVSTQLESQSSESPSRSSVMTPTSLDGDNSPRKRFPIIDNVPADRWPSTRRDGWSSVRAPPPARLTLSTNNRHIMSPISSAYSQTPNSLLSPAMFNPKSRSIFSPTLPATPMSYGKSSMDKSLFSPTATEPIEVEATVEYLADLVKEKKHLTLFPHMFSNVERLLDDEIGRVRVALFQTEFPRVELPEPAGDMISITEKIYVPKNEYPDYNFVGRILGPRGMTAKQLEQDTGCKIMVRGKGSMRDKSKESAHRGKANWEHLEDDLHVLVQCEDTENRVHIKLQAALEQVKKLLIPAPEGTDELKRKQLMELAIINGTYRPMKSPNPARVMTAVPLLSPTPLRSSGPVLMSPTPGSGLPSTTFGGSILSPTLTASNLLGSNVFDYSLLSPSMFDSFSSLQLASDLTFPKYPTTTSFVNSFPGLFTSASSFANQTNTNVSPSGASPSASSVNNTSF
* marks the source's active call; other numbers are inactive results. This is a sample that favours compounds with a hit; in the whole collection about 2.3% have one here.

`O=c1nc(/C=C/c2cccn2-c2ccc([N+](=O)[O-])cc2)cc(C(F)(F)F)[nH]1` gave MCL1-BIM inh -46.9, Mcl1-Noxa inh 56.7*, Mcl1-Bid inh -62.7, Bcl-xL primary -44.2, Bim-Mcl-1 0.0 and GLD-1 TGE inh -23.1.
Screening COc1cccc(/C=c2/s/c(=C(\C#N)C(=O)N3CCOCC3)n(-c3ccccc3)c2=O)c1 returned MCL1-BIM inh 8.9, Mcl1-Noxa inh 43.1, Mcl1-Bid inh 53.1*, Bcl-xL primary 4.5, Bim-Mcl-1 3.0 and GLD-1 TGE inh 2.5.
Screening O=C(O)c1cccc(NC(=S)N/N=C/c2ccccc2OCc2cccc(Br)c2)c1 returned Mcl1-Noxa inh 55.8*, Mcl1-Bid inh -38.5 and Bim-Mcl-1 -3.0.
`CCN=c1scc(C)n1/N=C/c1cc(Br)c(O)c(Br)c1` gave MCL1-BIM inh 11.7, Mcl1-Noxa inh 72.7*, Mcl1-Bid inh -3.6, Bcl-xL primary 7.2, Bim-Mcl-1 -1.0 and GLD-1 TGE inh 4.8.
`N#CC1=C(S)N(c2ccccc2)C(c2cccs2)NC1=O` (centres undefined) gave MCL1-BIM inh 4.8, Mcl1-Noxa inh -4.1, Mcl1-Bid inh 1.4, Bcl-xL primary -2.8, Bim-Mcl-1 -3.0 and GLD-1 TGE inh -5.2.
For COc1ccc(OC)c(CCNC(=O)Cn2sc3nc(C)cc(C)c3c2=O)c1 the results were MCL1-BIM inh 15.8, Mcl1-Noxa inh 56.2*, Mcl1-Bid inh -19.4, Bcl-xL primary 2.3, Bim-Mcl-1 -10.0 and GLD-1 TGE inh 1.2.
For O=C(COc1ccc(S(=O)(=O)N2CCOCC2)cc1)Nc1ccccc1F the results were MCL1-BIM inh -4.5, Bcl-xL primary -0.6 and GLD-1 TGE inh 6.5.
`CN(CC(=O)Nc1ccccc1Cl)C1CCCCC1` gave MCL1-BIM inh 3.3, Bcl-xL primary 8.4 and GLD-1 TGE inh -2.0.
O=C1C=C(NNC(=O)c2ccccc2Br)CCC1 was read as MCL1-BIM inh 16.9, Mcl1-Noxa inh -2.4, Mcl1-Bid inh -20.8, Bcl-xL primary 12.5, Bim-Mcl-1 0.0 and GLD-1 TGE inh 68.6*.
Screening Cc1cc(NC(=O)CN2CCN(C)CC2)no1 returned MCL1-BIM inh -3.1, Mcl1-Noxa inh 16.8, Mcl1-Bid inh 31.5, Bcl-xL primary -0.1, Bim-Mcl-1 1.0 and GLD-1 TGE inh 3.2.
C[C@@H](C(=O)NCCc1c[nH]c2ccccc12)[C@@H]1C[C@@]1(C)[C@@H](NC(=O)OCc1ccccc1)c1ccccc1 was read as MCL1-BIM inh -12.5, Mcl1-Noxa inh -5.4, Mcl1-Bid inh -17.4, Bcl-xL primary -7.4, Bim-Mcl-1 86.0* and GLD-1 TGE inh -4.8.
For O=[N+]([O-])c1ccc2c(c1)N([O-])C1(CCCCC1)[N+]2=O the results were Mcl1-Noxa inh 83.2* and Mcl1-Bid inh -23.5.
For CCOc1ccc(S(=O)(=O)NCc2ccc3c(c2)OCO3)cc1C(=O)O the results were MCL1-BIM inh 1.0, Bcl-xL primary 4.9 and GLD-1 TGE inh 4.6.
Screening CCOC(=O)C1CCN(CC(=O)N2CCc3ccccc32)CC1 returned MCL1-BIM inh 5.2, Bcl-xL primary 1.7 and GLD-1 TGE inh -1.6.
Cc1nnc(N2C(=O)C(O)=C(C(=O)c3ccco3)C2c2ccc(F)cc2)s1 (centres undefined) was read as MCL1-BIM inh 26.8, Mcl1-Noxa inh 21.2, Mcl1-Bid inh -7.5, Bcl-xL primary 33.0*, Bim-Mcl-1 1.0 and GLD-1 TGE inh 45.0*.
For CCOC(=O)c1c(NC(=O)c2cc(-c3ccc(O)cc3)on2)sc(C(C)=O)c1C the results were MCL1-BIM inh -2.3, Mcl1-Noxa inh 83.7*, Mcl1-Bid inh -15.7, Bcl-xL primary 1.2, Bim-Mcl-1 -8.0 and GLD-1 TGE inh -6.7.
For COC(=O)c1cc(CSc2nc3ccccc3c(=O)n2C)oc1C the results were MCL1-BIM inh -0.1, Bcl-xL primary 1.1 and GLD-1 TGE inh -6.5.
Cc1[nH]n(-c2ncc(-c3ccccc3)s2)c(=O)c1C(c1ccc(Cl)cc1)C(C#N)C#N (centres undefined) was read as MCL1-BIM inh 10.4, Mcl1-Noxa inh 80.7*, Mcl1-Bid inh 18.0, Bcl-xL primary 12.5, Bim-Mcl-1 0.0 and GLD-1 TGE inh -0.3.
COc1ccc(C(=O)N(C)c2c(C)n(C)n(-c3ccccc3)c2=O)cc1OC was read as MCL1-BIM inh 0.3, Mcl1-Noxa inh 7.5, Mcl1-Bid inh -19.4, Bcl-xL primary 3.5, Bim-Mcl-1 0.0 and GLD-1 TGE inh -0.9.
Screening COC(=O)c1ccc(CN2CCc3ccccc32)cc1 returned MCL1-BIM inh 3.7, Bcl-xL primary 4.4 and GLD-1 TGE inh 6.3.
For CC(=O)c1cccc(NC(=O)CNC(=O)Cc2ccccc2)c1 the results were MCL1-BIM inh 0.8, Bcl-xL primary 1.0 and GLD-1 TGE inh 2.6.
`O=C(/C=C/c1ccc(N2CCC(c3ccccc3)=N2)cc1)c1ccccc1` gave MCL1-BIM inh -49.9, Mcl1-Noxa inh 13.0, Mcl1-Bid inh -13.7, Bcl-xL primary 34.1* and GLD-1 TGE inh -84.4.
`Cc1ccccc1CN(C)CCS(=O)(=O)c1cc(Cl)ccc1Cl` gave MCL1-BIM inh 3.6, Bcl-xL primary 5.8 and GLD-1 TGE inh 0.0.
O=C(CSc1nc2ccccc2c(=O)n1-c1ccccc1Cl)NC1CCS(=O)(=O)C1 (centres undefined) was read as MCL1-BIM inh 4.8, Bcl-xL primary 6.3 and GLD-1 TGE inh 2.2.
CN(CC(=O)Nc1ccccc1Cl)C1CCS(=O)(=O)C1 (centres undefined) was read as MCL1-BIM inh 2.9, Bcl-xL primary 36.1* and GLD-1 TGE inh 2.9.
`O=c1cc(CN2CCOCC2)c2ccc(O)c(O)c2o1` gave MCL1-BIM inh 6.1, Bcl-xL primary 4.9 and GLD-1 TGE inh -2.6.
CS(=O)(=O)N1CCN(Cc2ccc(C(F)(F)F)cc2)CC1 was read as MCL1-BIM inh -13.1, Mcl1-Noxa inh 19.4, Mcl1-Bid inh 51.9*, Bcl-xL primary -4.8, Bim-Mcl-1 0.0 and GLD-1 TGE inh 2.9.
For CC(=O)c1ccc(NC(=O)Nc2ccncc2)cc1 the results were MCL1-BIM inh 2.0, Mcl1-Noxa inh 14.5, Mcl1-Bid inh -33.7, Bcl-xL primary 4.2, Bim-Mcl-1 1.0 and GLD-1 TGE inh 3.0.
`CC1CCN(C(=O)COC(=O)Cc2ccc(Br)cc2)CC1` gave MCL1-BIM inh 7.1, Bcl-xL primary 6.5 and GLD-1 TGE inh -3.5.
